# Screens as filed in PubChem BioAssay.
# Rhodamine fluor: qHTS Assay for Spectroscopic Profiling in Rhodamine Spectral Region; actives 0.05% (n = 59,000); Rhodamine-region fluorescence, 547/598 nm, Tris buffer; hits give high values; max dye-equivalent concentration, M; in the data active = max dye-equivalent concentration above about 11 nM; inconclusive = between about 1.1 nM and that limit
#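 qHTS spectral profiling of compounds without any target or enzyme present, in pH 8.0 Tris buffer; plates were read after a 15-minute room-temperature incubation using the rhodamine-region filter set.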
# Fluorescein autfl: qHTS Assay for Spectroscopic Profiling in Fluorescein Spectral Region; max fluorescein-equivalent concentration, M; Compound autofluorescence, 480/540 nm, fluorescein-equivalent; hits give high values; actives 0.91% (n = 59,000); AID 593, 2007; in the data active = max fluorescein-equivalent concentration above about 10 nM; inconclusive = between about 1.1 nM and that limit
#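 Read-out is intrinsic compound fluorescence at 480/540 nm (excitation/emission), expressed as dye-equivalent concentration using a fluorescein standard series run on every plate. Compounds sat 15 min at room temperature in 100 mM Tris, pH 8.0.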
# Texas Red fluor: qHTS Assay for Spectroscopic Profiling in Texas Red Spectral Region | max dye-equivalent concentration, M | actives 0.06% (n = 59,000) | Compound fluorescence, Texas Red channel, 547/618 nm; hits give high values; in the data active = max dye-equivalent concentration above about 10 nM; inconclusive = between about 1.1 nM and that limit
#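 Pin-transferred compounds and Texas Red standards go into 100 mM Tris buffer, pH 8.0. After 15 min at room temperature, plates are imaged with 547/618 nm filters. Each value is a dye-equivalent concentration derived from the per-plate dye curve.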
# A488 fluor: qHTS Assay for Spectroscopic Profiling in A488 Spectral Region | AID 591, 2007 | actives 0.1% (n = 59,000) | compound autofluorescence, A488 spectral region, dye equivalency; Compound Type: qHTS ECL - MLSMR | max dye equivalency, M
#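 Compounds pin-transferred into 100 mM Tris buffer, pH 8.0, incubated 15 min at room temperature, then imaged with 480 nm excitation/540 nm emission filters. Fluorescence converted to Alexa 488 dye-equivalent concentration via an on-plate six-point A488 standard curve.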
# A647 fluor: qHTS Assay for Spectroscopic Profiling in A647 Spectral Region. max dye-equivalent concentration, M. Compound fluorescence, A647 channel (570/671 nm), Tris buffer. 59,000 tested, under 10 active
#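 Spectral profiling of library compounds in pH 8.0 Tris: 15 min room-temperature incubation, single ex/em pair (570/671 nm), response normalized to Alexa 647 equivalents.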
# Resorufin autofl: qHTS Assay for Spectroscopic Profiling in Resorufin Spectral Region | Compound fluorescence, resorufin region 547/598 nm, buffer; hits give high values | max dye-equivalent concentration, M | actives 0.04% (n = 59,000)
#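 Compounds in 100 mM Tris buffer, pH 8.0, incubated 15 min at room temperature, then read with 547 nm excitation and 598 nm emission filters. Fluorescence was converted to dye-equivalent concentration using an on-plate six-point resorufin standard curve.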
# A number is an active result; . = inactive; ? = inconclusive; ! = not confirmed by another sample. Sampled rows, rich in hits. Any-hit rate of the full collection: about 0.9%. Unless noted, the rule behind the calls is not given here.
SMILES,Rhodamine fluor,Fluorescein autfl,Texas Red fluor,A488 fluor,A647 fluor,Resorufin autofl
Oc1ccc2c3c1O[C@@H]1c4[nH]c5c(c4C[C@@]4(O)[C@@H](C2)N(CC2CC2)CC[C@]314)C[C@]1(O)[C@@H]2Cc3ccc(O)c4c3[C@@]1(CCN2CC1CC1)[C@H]5O4,.,?,.,.,.,.
CN1C[C@H](CO)C=C2c3cccc4[nH]cc(c34)C[C@H]21,.,1.5e-08M,.,.,.,.
CC[C@H](CO)NC(=O)[C@H]1C=C2c3cccc4[nH]cc(c34)C[C@H]2N(C)C1,.,?,.,.,.,.
C[C@@]12CC[C@H]3[C@@H](CCC4=C(O)C(=O)CC[C@]43C)[C@H]1CCC2=O,.,?,.,.,.,.
O=C(O)c1ccccc1-c1c2cc(Br)c(=O)cc-2oc2[c]([Hg])c(O)c(Br)cc12,3.8e-07M,1.7e-05M,1.5e-08M,7.8e-07M,.,2.9e-07M
CC(C)[C@]1(NC(=O)[C@H]2C=C3c4cccc5[nH]cc(c45)C[C@H]3N(C)C2)O[C@@]2(O)[C@H]3CCCN3C(=O)[C@H](Cc3ccccc3)N2C1=O,.,?,.,.,.,.
CC1=NCCc2c1[nH]c1cc(O)ccc21,?,2.1e-07M,.,4.5e-07M!,.,.
CN1C[C@@H](CNC(=O)OCc2ccccc2)C[C@H]2c3cccc4c3c(cn4C)C[C@@H]21,.,3.9e-08M,.,?,.,.
CC(C)[C@H]1C(=O)N2CCC[C@@H]2[C@]2(O)O[C@@](NC(=O)[C@H]3C=C4c5cccc6[nH]cc(c56)C[C@H]4N(C)C3)(C(C)C)C(=O)N12,.,2.7e-08M,.,.,.,.
O=C(Cn1ncc2c3ccccc3n(Cc3cccc(Cl)c3)c2c1=O)N1CCC2(CC1)OCCO2,.,2.5e-08M,?,?,.,.
C/C=C1\C[C@H](C)[C@](O)(CO)C(=O)OCC2=CCN3CC[C@@H](OC1=O)[C@@H]23,.,.,.,.,.,.
COc1ccc2c3c([nH]c2c1)C(C)=NCC3,.,?,.,.,.,.
N#C/C(=C\c1ccc(O)c(O)c1)C(N)=S,.,2.5e-08M,?,.,.,.
CCN(CC)C(=O)N[C@@H]1C[C@H]2c3cccc4[nH]cc(c34)C[C@@H]2N(C)C1,.,?,.,.,.,.
CC(=O)[C@@H]1CC[C@@H]2[C@H]3CC[C@H]4C[C@@H](O)CC[C@]4(C)[C@@H]3C(=O)C[C@]21C,.,?,.,.,.,.
C=CCN1CC[C@]23c4c5ccc(O)c4O[C@@H]2C(=O)CC[C@@]3(O)[C@H]1C5,.,?,.,.,.,.
CC(C)[C@@]1(NC(=O)[C@@H]2C[C@@H]3c4cccc5[nH]cc(c45)C[C@H]3N(C)C2)O[C@@]2(O)[C@@H]3CCCN3C(=O)[C@H](Cc3ccccc3)N2C1=O,.,?,.,.,.,.
CC(C)[C@H]1C(=O)N2CCC[C@H]2[C@]2(O)O[C@](NC(=O)[C@@H]3C=C4c5cccc6[nH]cc(c56)C[C@H]4N(C)C3)(C(C)C)C(=O)N12,.,5.3e-08M,.,?,.,.
C=CCN1CC[C@@]23CCCC[C@@H]2[C@@H]1Cc1ccc(O)cc13,.,.,.,.,.,.
CC1=C[C@@H]2c3cccc4[nH]cc(c34)C[C@H]2N(C)C1,.,5.9e-08M,.,?,.,.
N#CC(C#N)=Cc1cc(O)c(O)c(O)c1,.,4.4e-08M,.,?,.,.
CC(C)[C@@]1(NC(=O)[C@@H]2C=C3c4cccc5[nH]cc(c45)C[C@H]3N(C)C2)O[C@@]2(O)[C@@H]3CCCN3C(=O)[C@H](Cc3ccccc3)N2C1=O,.,3.8e-08M,.,?,.,.
CCCC[N+]1(C)[C@@H]2CC(OC(=O)[C@@H](CO)c3ccccc3)C[C@H]1[C@H]1O[C@H]12 (stereo not given in full),.,?,.,.,.,.
CC[C@H](CO)NC(=O)[C@@H]1C=C2c3cccc4[nH]cc(c34)C[C@@H]2N(C)C1,.,2.7e-08M,.,.,.,.
